For 41 molecules, Potency, outcome and activity change, negative = inhibition results are on record in PubChem BioAssay (NCATS).

Experiment [1] is described as follows: qHTS to identify inhibitors of the type 1 interferon - major histocompatibility complex class I in skeletal muscle: primary screen against the NCATS Pharmaceutical Collection (AID 1347407).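 Also: luminescence of HiBiT knocked into endogenous HLA-B as interferon-induced MHC class I level.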 Also: potency is read from the fitted curve at half-maximal effect. Put shortly:
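Immortalized human myoblasts (C25cl48) with HiBiT knocked into endogenous HLA-B*08:01 were stimulated with 4.0 ng/ml IFN-beta and treated with compounds ([…] top 46 uM) for 24 hrs at 37 C. HiBiT lytic luminescence read.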
In general terms: In qHTS, concentration-response curves come from the screen itself.

Experiment [2] deals with Protein phosphatase 1D (Homo sapiens) (UniProt O15297). Kind of experiment: RapidFire Mass Spectrometry qHTS Assay for Modulators of WT P53-Induced Phosphatase 1 (WIP1) (AID 1347424). Also: series mostly up to about 63 µM. Put shortly:
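RapidFire MS readout of dephosphorylated VEPPL-S-QETFS product, with 1 uM isotope-labelled peptide standard. Reaction: 10 nM WIP1, 2 uM phosphopeptide substrate, 5 min, room temperature, after 1 h compound preincubation; stopped with 0.5% formic acid.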

The target is the same in experiment [3]. Kind of experiment: Rhodamine-PBP qHTS Assay for Modulators of WT P53-Induced Phosphatase 1 (WIP1) (AID 1347425). Put shortly:
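Read-out: Rhodamine-PBP fluorescence (ex 525/em 598 nm) for released Pi, read each minute for 11 min after adding 10 uM VEPPL-pS-QETFS; signal taken as f1 minus pre-substrate f0. Enzyme 5 nM WIP1 with 1 hr room-temperature compound preincubation.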

The structures appear in SMILES notation. Records with an inconclusive call do not appear. A call without a number means that no potency is given here. Unmarked numbers belong to inactive results. Calls of active or inactive are those of the source. Calls follow the shape of the dose curve; as a rule, active = well fitted curve in the direction sought with a large enough effect; inconclusive = small, poorly fitted or top-dose-only effect, or another doubt; inactive = no such curve, though single readings can be large; an effect the other way counts as inactive or inconclusive.

Chain of Protein phosphatase 1D (Homo sapiens) (O15297 whole entry, looked up): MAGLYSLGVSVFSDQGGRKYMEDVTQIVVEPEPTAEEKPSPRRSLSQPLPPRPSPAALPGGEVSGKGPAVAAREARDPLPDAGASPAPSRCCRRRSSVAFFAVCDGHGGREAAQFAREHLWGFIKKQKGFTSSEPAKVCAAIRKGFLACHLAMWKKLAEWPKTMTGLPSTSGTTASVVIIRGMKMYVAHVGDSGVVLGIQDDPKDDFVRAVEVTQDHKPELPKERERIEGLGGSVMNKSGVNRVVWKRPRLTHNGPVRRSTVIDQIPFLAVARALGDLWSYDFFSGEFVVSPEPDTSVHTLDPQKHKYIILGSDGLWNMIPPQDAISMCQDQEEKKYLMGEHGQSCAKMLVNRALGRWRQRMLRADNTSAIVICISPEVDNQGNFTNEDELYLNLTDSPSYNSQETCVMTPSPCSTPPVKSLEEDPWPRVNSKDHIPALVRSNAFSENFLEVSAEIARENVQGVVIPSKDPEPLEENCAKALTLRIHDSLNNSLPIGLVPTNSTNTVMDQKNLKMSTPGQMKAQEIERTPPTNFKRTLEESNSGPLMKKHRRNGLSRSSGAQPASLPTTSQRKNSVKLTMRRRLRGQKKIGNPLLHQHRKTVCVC

For the molecule `CN(C/C=C/c1ccccc1)Cc1cccc2ccccc12`, the Potency result in experiment [1] and in experiment [2] was “inactive” throughout. Besides, the molecule was classed as inactive in experiment [3].

For the molecule `O=C(Nc1ccc(Cl)c(Cl)c1)C1CC1`, the Potency entry in experiment [1] and in experiment [2] was “inactive” throughout. The molecule was classed as inactive in experiment [3].

Consider `Oc1c(I)cc(I)c2cccnc12`, for which the Potency entry in experiment [1] and in experiment [2] was “inactive” each time. Also, the molecule was called inactive in experiment [3].

As to `COc1cc(C(=S)N2CCOCC2)cc(OC)c1OC`, the Potency entry in experiment [1] and in experiment [2] was “inactive” throughout. In addition, the molecule was classed as inactive in experiment [3].

Consider `CC1(C)O[C@@H]2C[C@H]3[C@@H]4CCC5=CC(=O)CC[C@]5(C)[C@@]4(F)[C@@H](O)C[C@]3(C)[C@]2(C(=O)CCl)O1`, for which the Potency entry in experiment [1] and in experiment [2] was “inactive” each time. Further, in experiment [3], the molecule was called inactive.

With `OC[C@H]1O[C@@H](n2cnc3c(=S)nc[nH]c32)[C@H](O)[C@@H]1O`, the Potency result in experiment [1] and in experiment [2] was “inactive” in each case. Moreover, in experiment [3], the molecule was classed as inactive.

With `Clc1ccc2c(c1)CCc1cccnc1C2=C1CCNCC1`, the Potency entry in experiment [1] and in experiment [2] was “inactive” each time. Moreover, the call in experiment [3] was inactive.

For `O=C(N/N=C/c1ccccc1O)c1ccncc1`, the Potency result in experiment [1] and in experiment [2] was “inactive” throughout. The result in experiment [3] was inactive.

`CN1[C@@H]2CC[C@H]1CC(OC(=O)c1c[nH]c3ccccc13)C2` (stereo partly drawn): the Potency entry in experiment [1] and in experiment [2] was “inactive” throughout. In addition, in experiment [3], the molecule was called inactive.

For `CC(=O)CC(c1ccc([N+](=O)[O-])cc1)c1c(O)c2ccccc2oc1=O` (stereo not drawn), the Potency in experiment [1] is 1.49 µM (active). Besides, in experiment [2], the Potency entry is “inactive”. The molecule was classed as inactive in experiment [3].

On to `COc1cccc(CCc2ccccc2OCC(CN(C)C)OC(=O)CCC(=O)O)c1` (stereo not drawn), for which the Potency entry in experiment [1] and in experiment [2] was “inactive” in each case. The molecule was classed as inactive in experiment [3].

As to `CC(C)(C)NC(=O)[C@@H]1CN(Cc2cccnc2)CCN1C[C@@H](O)C[C@@H](Cc1ccccc1)C(=O)N[C@H]1c2ccccc2C[C@H]1O`, the Potency entry in experiment [1] and in experiment [2] was “inactive” throughout. Moreover, the outcome in experiment [3] was inactive.

For the molecule `CN1CCCC(CC2c3ccccc3Sc3ccccc32)C1` (stereo not drawn), the Potency entry in experiment [1] and in experiment [2] was “inactive” each time. The molecule was classed as inactive in experiment [3].

With `CC(O)(P(=O)(O)O)P(=O)(O)O`, the Potency result in experiment [1] and in experiment [2] was “inactive” each time. Also, in experiment [3], the outcome was inactive.

With `CC[N+](CC)(CCNC(=O)C(=O)NCC[N+](CC)(CC)Cc1ccccc1Cl)Cc1ccccc1Cl`, the Potency result in experiment [1] and in experiment [2] was “inactive” in each case. The molecule was classed as inactive in experiment [3].

On to `CCn1cc(C(=O)O)c(=O)c2cnc(N3CCCC3)nc21`, for which the activity change, negative = inhibition in experiment [1] was -17.9% [at 9.18 µM]; in experiment [2], -0.783% [at 12.6 µM]; in experiment [3] it was -2.4% [at 11.5 µM].

Consider `CC(=O)OCC(=O)NCCCOc1cccc(CN2CCCCC2)c1`, for which the Potency result in experiment [1] and in experiment [2] was “inactive” in each case. Further, in experiment [3], the result was inactive.

On to `O=C1OCCN1/N=C/c1ccc([N+](=O)[O-])o1`, for which the Potency result in experiment [1] and in experiment [2] was “inactive” each time. Moreover, in experiment [3], the molecule was classed as inactive.

For `CCCCCC=CCC=CCCCCCCCC(=O)OCC`, the Potency entry in experiment [1] and in experiment [2] was “inactive” throughout. The molecule was classed as inactive in experiment [3].

On to `Cc1cc(=O)n(-c2ccccc2)n1C`, for which the Potency entry in experiment [1] and in experiment [2] was “inactive” in each case. The result in experiment [3] was inactive.

Regarding `Cc1ccnc(NS(=O)(=O)c2ccc(N)cc2)n1`, the Potency entry in experiment [1] and in experiment [2] was “inactive” throughout. The molecule was called inactive in experiment [3].

`NC[C@H]1O[C@H](O[C@H]2[C@H](O[C@@H]3O[C@H](CO)[C@@H](O)[C@H]3O)C(O)[C@H](N)C[C@@H]2N)[C@H](N)[C@@H](O)[C@@H]1O` (stereo partly drawn): the activity change, negative = inhibition in experiment [1] was -10.7% [at 9.18 µM]; in experiment [2] it was 6.77% [at 12.6 µM]; in experiment [3] it was 17.3% [at 11.5 µM].

Regarding `CC(=O)Nc1c(I)cc(I)c(C(=O)O)c1I`, the Potency entry in experiment [1] and in experiment [2] was “inactive” in each case. Also, the result in experiment [3] was inactive.

As to `COc1c2occc2c(OC)c2c(=O)cc(C)oc12`, the Potency entry in experiment [1] and in experiment [2] was “inactive” in each case. For the same molecule, the result in experiment [3] was inactive.

On to `CN1C(CCl)Nc2cc(Cl)c(S(N)(=O)=O)cc2S1(=O)=O` (stereo not drawn), for which the Potency result in experiment [1] and in experiment [2] was “inactive” throughout. The result in experiment [3] was inactive.

On to `CN(C)CCOc1ccccc1Cc1ccccc1`, for which the Potency entry in experiment [1] and in experiment [2] was “inactive” throughout. The outcome in experiment [3] was inactive.

Take `CCCCOc1ccc(C(=O)CCN2CCCCC2)cc1`: the Potency entry in experiment [1] and in experiment [2] was “inactive” each time. Besides, the molecule was called inactive in experiment [3].

As to `O=C(CCCN1CCC(O)(c2ccc(Br)cc2)CC1)c1ccc(F)cc1`, the Potency result in experiment [1] and in experiment [2] was “inactive” each time. The result in experiment [3] was inactive.

Consider `CN1CCC(=C2c3ccccc3Sc3ccccc32)CC1`, for which the Potency entry in experiment [1] and in experiment [2] was “inactive” throughout. The call in experiment [3] was inactive.

For `CN(C)CCCOc1nn(Cc2ccccc2)c2ccccc12`, the Potency result in experiment [1] and in experiment [2] was “inactive” in each case. For the same molecule, the outcome in experiment [3] was inactive.

Consider `NC(CO)(CO)CO`, for which the Potency entry in experiment [1] and in experiment [2] was “inactive” in each case. In addition, the molecule was called inactive in experiment [3].

With `CC(=O)OCC(=O)[C@@]1(O)[C@H](C)C[C@H]2[C@@H]3CCC4=CC(=O)C=C[C@]4(C)[C@@]3(F)[C@@H](O)C[C@@]21C`, the Potency entry in experiment [1] and in experiment [2] was “inactive” in each case. Further, the result in experiment [3] was inactive.

Regarding `Oc1cc(O)c2c(c1)O[C@H](c1ccc(O)c(O)c1)[C@H](O)C2`, the Potency result in experiment [1] and in experiment [2] was “inactive” throughout. Moreover, the result in experiment [3] was inactive.

As to `CCN1CCC[C@H]1CNC(=O)c1c(OC)ccc(Br)c1OC`, the Potency result in experiment [1] and in experiment [2] was “inactive” each time. The result in experiment [3] was inactive.

`Cc1onc(-c2c(Cl)cccc2Cl)c1C(=O)N[C@@H]1C(=O)N2[C@@H]1SC(C)(C)[C@@H]2C(=O)O`: the Potency entry in experiment [1] and in experiment [2] was “inactive” in each case. Moreover, the molecule was classed as inactive in experiment [3].

Consider `CC(=O)Oc1ccc(C(=C2CCCCC2)c2ccc(OC(C)=O)cc2)cc1`, for which the Potency result in experiment [1] and in experiment [2] was “inactive” in each case. The outcome in experiment [3] was inactive.

On to `COC(=O)CCc1ccc(OCC(O)CNC(C)C)cc1` (stereo not drawn), for which the Potency result in experiment [1] and in experiment [2] was “inactive” throughout. In addition, in experiment [3], the result was inactive.

With `CN(C)C(=S)SC(=S)N(C)C`, the Potency entry in experiment [1] and in experiment [2] was “inactive” in each case. Further, the result in experiment [3] was inactive.

Regarding `COc1cccc2c1C(=O)c1c(O)c3c(c(O)c1C2=O)C[C@@](O)(C(C)=O)C[C@@H]3O[C@H]1C[C@H](N)[C@H](O)[C@H](C)O1`, in experiment [1], the Potency was 3.33 µM (active). Further, in experiment [2], the Potency result was “inactive”. For the same molecule, in experiment [3], the call was inactive.

Consider `CC1(C)O[C@@H]2[C@@H](CO[C@@]3(COS(N)(=O)=O)OC(C)(C)O[C@@H]23)O1`, for which the Potency entry in experiment [1] and in experiment [2] was “inactive” in each case. Further, in experiment [3], the outcome was inactive.

Turning to `CCCCCCCCCCCCCCCCCC(=O)OCC(O)CO` (stereo not drawn), the Potency result in experiment [1] and in experiment [2] was “inactive” in each case. Besides, the call in experiment [3] was inactive.
